# ERK EGF block – inhibitors of EGF-stimulated ERK signaling pathway; HEK293-V1b, EGF-stimulated phospho-ERK AlphaScreen; Potency, µM (doses to about 11.5 µM), for the others: at the highest dose activity change, negative = inhibition, hits mostly inhibitors; AID 1454; actives 0.41% (n = 130,000);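 also: plate controls were stimulated vehicle wells for no effect and unstimulated vehicle basal for full effect; nearly all actives have a fitted effect of over 55% in size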
#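 Compounds are titrated over HEK293-V1b cells kept overnight in 1% FBS. After 30 min at 37C, EGF (25 nM final) triggers ERK phosphorylation for 5 min, measured by AlphaScreen in lysates.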
# HTT cytoprotect – protects HTT-Q103 PC12 cells, measured by ATP. Potency, µM (doses to about 56.4 µM), for the others: cytoprotection (ATP increase), usual class: activators. AID 1471. actives 0.14% (n = 230,000). PC12 HTT-Q103 induced, cytoprotection, ATP luminescence, 40 h; also: % of control where 0% means no effect; nearly all actives have a fitted effect of over 45% in size
#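 Rat PC12, Q103 Htt exon1-GFP fusion, ecdysone promoter; tebufenozide inducer 100 nM final; compound titration; qHTS, 1500 cells/well; ATPlite luminescent read.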
# IMPase Li cell – IMPase inhibition in cells with lithium potentiation. actives 0.35% (n = 210,000). CHO-M1 cells, IP1 TR-FRET (IP-One), carbachol + lithium. Potency, µM (doses to about 59.4 µM), inactives show top-dose activity, negative = IMPase inhibition, actives largely listed as inhibitors;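 also: IP1 builds up when IMPase is blocked and the TR-FRET signal falls; plate controls were basal vehicle for no effect and high inhibitor control for full effect; nearly all actives have a fitted effect of over 50% in size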
#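 Steps: plate 2000 CHO-M1 cells per well and culture 16–30 h; add compound and lithium; incubate 30 min, 37C; add d2-IP1 tracer and Eu cryptate anti-IP1 antibody in lysis buffer; read after 10 min at room temperature.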
# NPSR antag – blocks cAMP signaling of the human neuropeptide S receptor | actives 1% (n = 220,000) | Potency, µM (series often up to 38.3 µM), for inactives: at the highest dose activity change, negative = inhibition, hits mostly inhibitors | Q6W5P4 | CHO-NPSR cells, cAMP TR-FRET, antagonist mode; also: % is scaled to controls: 0 for no effect and ±100 for the full control effect; nearly all actives have a fitted effect of over 50% in size
# Target sequence (Q6W5P4 whole entry, looked up): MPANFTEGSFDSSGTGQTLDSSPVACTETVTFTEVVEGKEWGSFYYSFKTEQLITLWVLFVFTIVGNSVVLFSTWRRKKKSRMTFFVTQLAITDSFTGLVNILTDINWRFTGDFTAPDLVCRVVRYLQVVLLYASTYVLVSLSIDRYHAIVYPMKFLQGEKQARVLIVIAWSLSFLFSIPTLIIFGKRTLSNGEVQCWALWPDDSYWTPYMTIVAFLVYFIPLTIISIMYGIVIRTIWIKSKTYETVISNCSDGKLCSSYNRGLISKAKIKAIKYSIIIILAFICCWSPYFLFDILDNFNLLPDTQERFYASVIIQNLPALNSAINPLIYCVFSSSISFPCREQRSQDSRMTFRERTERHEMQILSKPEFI
# HttQ103 aggreg – inhibitors of mutant huntingtin aggregate formation in PC12 cells | PC12 HttQ103-GFP aggregates, Acumen cytometry, 40 h | Potency, µM (titrated, usually from 46.1 µM), for the others: at the top dose activity change, negative = inhibition, usual class: inhibitors | actives 1.1% (n = 220,000) | AID 1688; also: % is scaled to controls: 0 for no effect and ±100 for the full control effect; nearly all actives have a fitted effect of over 60% in size
#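 Compounds (qHTS titration) were added to PC12 cells expressing an ecdysone-driven HTT exon 1 Q103–GFP fusion after induction with 100 nM tebufenozide. Aggregate formation was measured as GFP objects in cell lysates.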
# * hit, by the source's call; ? = inconclusive; . = not tested or not shown; [ ] = dose if it differs, or a comment. A selection: hits, their analogues and other compounds. The true share with any hit is near 1.9%. Calls follow the shape of the dose curve; as a rule, active = well fitted curve in the direction sought with a large enough effect; inconclusive = small, poorly fitted or top-dose-only effect, or another doubt; inactive = no such curve, though single readings can be large; an effect the other way counts as inactive or inconclusive. Potency is read from the fitted curve at half-maximal effect.
SMILES,ERK EGF block,HTT cytoprotect,IMPase Li cell,NPSR antag,HttQ103 aggreg
CCOC(=O)N1CCN(c2ncnc3c2[nH]c2ccc(OC)cc23)CC1,.,-14%,8%[38.3 µM],-13%[46.1 µM],12%
CCCN1C(=O)/C(=C\C=C2/C=CN(CC)c3ccccc32)SC1=S,13%,-25%[10 µM],98%,2µM*,-12%
C=C(C)C(O)/C=C/c1ccc(C)cc1 (centres undefined),.,-3%[10 µM],.,.,.
COC(=O)C1C(=O)c2c([nH]c(C(=O)OC3CCCCCC3)c2C)CC1C (centres undefined),.,.,8%[38.3 µM],3%[46.1 µM],0.001µM*
CCOc1ccc(/C=C/c2c([N+](=O)[O-])c(=O)n(C)c(=O)n2C)cc1,-5%,7.9µM*,7%,-11%,-18%
O=c1c2c(nc3c(-c4ccccc4)c[nH]n13)CCC2,.,-23%,13%[38.3 µM],-17%[46.1 µM],-24%
Cc1cccc(NC(=O)c2ccc(NC(C)c3ccccc3)c([N+](=O)[O-])c2)n1 (centres undefined),14µM*,-12%[10 µM],10%,-28%,6%
COc1cccc(/C=N/NC(=O)C[n+]2ccccc2)c1O,-3%,10%[10 µM],14%,1%,11%
CCC(=O)NC(c1ccc(C)cc1)c1cc([N+](=O)[O-])c2cccnc2c1O (centres undefined),3%,-50%[10 µM],-4%,14%,7.9µM*
COC(=O)[C@H](COC(C)(C)C)NC(=O)O[C@@H]1Cc2cc(Br)ccc2O[C@H]1c1cccc(OC)c1,-1%,-27%,21%,.,.
CC1CN(S(=O)(=O)c2ccc(C(=O)Nc3nnc(-c4ccco4)o3)cc2)CC(C)O1 (centres undefined),-5%,-76%,2%,-28%,?
CCOc1ccc(-n2c(-c3ccccc3)c[n+]3c2CCC3)cc1,-3%,-4%[10 µM],29%,5%,6.3µM*
Cc1ccc(NC(=O)NCCCN2CCOCC2)cc1,.,0%[0.074 µM],21%[38.3 µM],2%[46.1 µM],-3%
O=C(N/N=C/c1ccc([N+](=O)[O-])o1)c1ccc(O)cc1,3%[57.5 µM],.,28%,13µM*,6%
Cn1cc(C(=O)c2ccc(Cl)cc2Cl)cc1C(=O)N/N=C(\N)COc1ccc(F)cc1,.,-61%,22%[38.3 µM],-18%[46.1 µM],18µM*
Cc1ccc(-n2c(C)nc3oc4ccccc4c(=O)c3c2=O)cc1,.,-8%,6.3µM*,-7%[46.1 µM],0%
CC(=O)c1cccc(NC(=O)Nc2ccc(C(=O)N3CCOCC3)cc2)c1,8%,-9%[10 µM],-4%,-8%[46.1 µM],10µM*
FC(F)(F)c1ccccc1-c1cc(NCCN2CCOCC2)ncn1,.,-20%,6%,.,.
COc1ccc(-n2c(=O)c(-c3ccc(Cl)cc3)nc3cncnc32)cc1,8%,15%,3%,.,.
CC(C)=NOCc1cccc(-c2cc(-c3ccccc3)no2)c1,.,-6%[10 µM],.,.,.
COC(=O)c1ccc(SCC(=O)NC2CCCCC2)c([N+](=O)[O-])c1,1%,3%[10 µM],11µM*,-47%,-5%
CC(C)=CCC/C(C)=C/C=O,.,-10%,15%,.,.
CN[C@@H](CC(C)C)C(=O)N[C@@H]1C(=O)N[C@H](CC(N)=O)C(=O)N[C@H]2C(=O)N[C@H]3C(=O)N[C@H](C(=O)N[C@H](C(=O)O)c4cc(O)cc(O)c4-c4cc3ccc4O)[C@H](O)c3ccc(c(Cl)c3)Oc3cc2cc(c3O[C@@H]2O[C@@H](CO)[C@@H](O)[C@@H](O)[C@H]2O[C@H]2C[C@](C)(N)[C@H](O)[C@H](C)O2)Oc2ccc(cc2Cl)[C@@H]1O,.,-12%[1.9 µM],.,.,.
CCN(CC)c1nc2nonc2nc1N(CC)CC,.,17%,29%[38.3 µM],-2%[46.1 µM],0.45µM*
CCCCC/C(C=O)=C/c1ccccc1,.,-9%,.,.,-7%
SMILES,ERK EGF block,HTT cytoprotect,IMPase Li cell,NPSR antag,HttQ103 aggreg
CCN1c2ccccc2N(C)C1(C)c1ccccc1 (centres undefined),-12%,16%[10 µM],14%,-9%,13µM*
CC(C)C(OC(=O)c1cccs1)C(=O)NCc1ccc2c(c1)OCO2 (centres undefined),8%,.,10%,-14%,.
Cn1c(=O)c(NCCc2ccccc2)c2c3c(cccc31)C(=O)c1ccccc1-2,.,-19%,5%[38.3 µM],?,10µM*
CCN1CCC[C@@H]1CNC(=O)c1c(OC)ccc(I)c1O,.,-5%[1.9 µM],.,.,.
O=S(=O)(c1ccc(Cl)cc1)N1CCN(Cc2ccc(O)c3ncccc23)CC1,-6%,.,4%,-1%,5µM*
COc1cccc(/C=N/NC(=O)c2ccc([N+](=O)[O-])cc2Cl)c1O,-9%,-79%[10 µM],3%,-12%,7.1µM*
N#CCCn1c(=O)c(-c2cccc(C#N)c2)nc2cnc(Oc3cccc(Cl)c3)nc21,.,0%,11%,.,.
O=S(=O)(Nc1ccc2c(c1)OCCO2)c1ccc(Br)s1,.,-14%,4%[38.3 µM],-10%[46.1 µM],13µM*
O=C(c1cc2c(s1)-c1ccccc1OC2)N1CCCC1,.,-24%,-7%[38.3 µM],-6%[46.1 µM],?
O=C(CSc1nc(C2CC2)nc2ccccc12)N1c2ccccc2Sc2ccc(C(F)(F)F)cc21,.,17%[10 µM],7%,7.9µM*,10%
FC(F)(F)c1cc(NC(=S)Nc2ccc3ccccc3c2)cc(C(F)(F)F)c1,-1%,?,7%,.,.
NCC(O)COc1cccc2ccccc12 (centres undefined),.,-5%,5%,.,.
CC(=O)OCC(=O)[C@@]12OC3(CCCC3)OC1CC1C3CCC4=CC(=O)C=C[C@@]4(C)[C@]3(F)C(O)C[C@]12C (some centres undefined),9%,-61%,5%,.,21%
CCOC(=O)COc1cc([N+](=O)[O-])cc2cccnc12,2%,-12%[10 µM],16%,12%,25%[9.22 µM]
CC1(C)O[C@@H]2C[C@H]3[C@@H]4CCC5=CC(=O)C=C[C@]5(C)[C@H]4C(O)C[C@]3(C)[C@]2(C(=O)CO)O1 (some centres undefined),.,10%,.,.,11%
COc1ccc(NC(=O)N2CC[C@@]3(CCCN(C(=O)c4ccncc4)C3)C2)cc1,-9%,2.2µM*,7%,.,.
C=CCN1c2ccccc2[C@]23C[C@@H](C(=O)OC)N(S(=O)(=O)c4ccc(Br)cc4)C2=NC(C(=O)OC)=C(C(=O)OC)[C@H]13,.,7%[10 µM],2%,.,.
CNC1C(O)C(OC2C(NC(=O)C(O)CN)CC(N)C(OC3OC(CN)C(O)C(O)C3O)C2O)OCC1(C)O (centres undefined),.,-3%,.,.,12%
COCCCN1C(=O)C(O)=C(C(=O)c2ccc(C)o2)C1c1cccc(Br)c1 (centres undefined),.,-15%,10µM*,26%[46.1 µM],19%
COc1cccc([C@@H]2Oc3ccc(OC)cc3C[C@H]2OC(=O)N[C@H]2CCCc3ccccc32)c1,-8%,11%,22%,.,.
O=C(CSc1ncnc2c1oc1ccccc12)NCc1ccco1,.,-2%,11µM*,?,16%
Cc1cccc(CSc2ncnc3ccccc23)c1,-6%,-9%,-7%,-36%,-26%
COc1cccc([C@@H]2Oc3ccc(OC)cc3C(=O)[C@H]2OC(=O)NS(=O)(=O)c2ccc(F)cc2)c1,-10%,-75%,2%,.,.
CC(C(=O)NCCC1=CCCCC1)N1C(=O)c2ccccc2C1=O (centres undefined),.,-61%[10 µM],7%[38.3 µM],-8%[46.1 µM],5.6µM*
CCCc1cc(-c2[nH]ncc2-c2ccc3c(c2)OCCCO3)c(O)cc1OC,.,-16%,32%[38.3 µM],?,?
COc1ccc(-c2nnc3ccc(SCC(=O)NCC4CCCO4)nn23)cc1 (centres undefined),.,9%[10 µM],32%[38.3 µM],-1%[46.1 µM],-18%
O=C(O)c1ccc(C2CCCCC2)cn1,.,-43%,7%[38.3 µM],-1%[46.1 µM],3.2µM*

# High-throughput results (PubChem)
